Source: PubChem BioAssay (NCI)
Values joined by “and” are separate entries in the source; they are usually repeats but may differ in a detail not shown here. Identical values can stand only once. This is part of a sample that, as a whole, favours compounds with a hit. Of some 79,000 tested, about 15% had one in any assay. The source holds several records for some structures; these can differ, active in one and inactive in another. Active and inactive are the calls of the source. Cut-off read from the data, not from the text of the source: active = growth inhibition above about 70%; inactive = the rest.

Legend:
[1] = NCI Yeast Anticancer Drug Screen. Data for the rad52 strain (AID 147);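 note: 0% = growth of vehicle-treated control cultures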; details: S. cerevisiae rad52 mutant growth inhibition, stronger effect = higher value
Outline: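 Vehicle-treated cultures served as the reference for growth inhibition of compound-exposed yeast bearing a DNA repair mutation.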

[2] = NCI Yeast Anticancer Drug Screen. Data for the wt1 strain (AID 149);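 note: 0% = growth of vehicle-treated wt1 cultures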; details: S. cerevisiae wt1 strain (SPY 50644) growth inhibition, stronger effect = higher value
Outline: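 The wt1 strain was treated with compounds, and growth was compared with vehicle-treated cultures to give inhibition.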

[3] = NCI Yeast Anticancer Drug Screen. Data for the rad50EPP+ strain (AID 151);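 note: 0% = growth of vehicle-treated control cultures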; details: S. cerevisiae rad50 mutant strain, stronger effect = higher value
Outline: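 In this screen, rad50EPP+ yeast were exposed to compounds. Growth inhibition was scored against vehicle-treated controls.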

[4] = NCI Yeast Anticancer Drug Screen. Data for the mgt1 strain (AID 153); details: S. cerevisiae mgt1 mutant growth inhibition, stronger effect = higher value
Outline: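 mgt1 strain exposed; growth vs vehicle control recorded as inhibition.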

[5] = NCI Yeast Anticancer Drug Screen. Data for the rad50 strain (AID 155);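 note: 0% = growth of vehicle-only cultures of the same strain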; details: S. cerevisiae rad50 strain growth inhibition, stronger effect = higher value
Outline: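 Cells are treated with compound, grown, and their growth is then scored against vehicle-only cultures of the same repair-deficient yeast strain.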

[6] = NCI Yeast Anticancer Drug Screen. Data for the mec2-1 strain (AID 157); details: S. cerevisiae mec2-1 strain, stronger effect = higher value
Outline: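 Vehicle-treated cultures served as reference for growth inhibition of compound-exposed mec2-1 yeast.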

[7] = NCI Yeast Anticancer Drug Screen. Data for the rad14 strain (AID 159);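 note: 0% = growth of vehicle-treated control cultures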; details: S. cerevisiae rad14 strain growth inhibition, stronger effect = higher value
Outline: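 Readout: yeast growth inhibition, referenced to vehicle-only cultures. Strain bears a defined alteration in DNA damage repair.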

[8] = NCI Yeast Anticancer Drug Screen. Data for the sgs1 mgt1 strain (AID 161);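 note: 0% = growth of cultures given vehicle only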; details: S. cerevisiae sgs1 mgt1 strain, stronger effect = higher value
Outline: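 Read-out: growth inhibition vs vehicle controls. Cells: mutant yeast strain deficient in DNA damage repair.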

[9] = NCI Yeast Anticancer Drug Screen. Data for the CLN2oe strain (AID 163);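 note: 0% = growth of vehicle-only control cultures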; details: S. cerevisiae CLN2oe strain, stronger effect = higher value
Outline: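 Inhibition relative to vehicle-treated yeast is reported. Cells: strain with genetic alteration in cell-cycle control, grown with compound.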

[10] = NCI Yeast Anticancer Drug Screen. Data for the cln2 rad14 strain (AID 165);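 note: 0% = growth equal to vehicle treated cultures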; details: S. cerevisiae cln2 rad14 strain, stronger effect = higher value
Outline: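 Each compound was tested on cln2 rad14 yeast. Inhibition of growth was calculated against vehicle-exposed controls.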

[11] = NCI Yeast Anticancer Drug Screen. Data for the bub3 strain (AID 167); details: S. cerevisiae bub3 mutant strain, stronger effect = higher value
Outline: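 Part of a panel of yeast mutants defective in DNA damage repair or cell cycle regulation. Each strain is grown with compound, and inhibition is calculated relative to solvent-treated cultures.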

[12] = NCI Yeast Anticancer Drug Screen. Data for the wt2 strain (AID 169);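 note: 0% = growth of vehicle-treated yeast cultures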; details: S. cerevisiae wt2 strain growth inhibition, stronger effect = higher value
Outline: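 Inhibition of yeast growth was determined after compound treatment, normalised to controls receiving only vehicle.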

[13] = NCI Yeast Anticancer Drug Screen. Data for the mlh1 strain (AID 171);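 note: 0% = growth of vehicle-treated control cultures of the same strain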; details: S. cerevisiae mlh1 strain growth inhibition, stronger effect = higher value
Outline: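 Vehicle-normalised growth inhibition of a repair- or checkpoint-altered yeast strain following compound treatment.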

[14] = NCI Yeast Anticancer Drug Screen. Data for the sgs1 strain (AID 173);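 note: 0% = growth of vehicle-only control cultures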; details: S. cerevisiae sgs1 mutant, stronger effect = higher value
Outline: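 Screen format: yeast with repair or checkpoint alterations, compound exposure, growth read relative to vehicle.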

[15] = NCI Yeast Anticancer Drug Screen. Data for the mlh1 rad18 strain (AID 175); details: S. cerevisiae mlh1 rad18 strain growth inhibition, stronger effect = higher value
Outline: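 Vehicle-treated cultures served as the reference for growth inhibition in a yeast strain carrying DNA damage repair alterations exposed to each compound.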

[16] = NCI Yeast Anticancer Drug Screen. Data for the rad18 strain (AID 177); details: S. cerevisiae rad18 mutant growth inhibition, stronger effect = higher value
Outline: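 Test articles were incubated with altered yeast defective in DNA damage repair. Results are given as inhibition of growth versus vehicle.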

[17] = at 5.0 µM (retest, dose inferred, filed as 0.5)
[18] = at 50.0 µM (retest, dose inferred, filed as 5.0)

Measured: growth inhibition

C#CCN(Cc1ccc2nc(N)[nH]c(=O)c2c1)c1ccc(C(=O)NC(CCC(=O)O)C(=O)O)cc1 (stereo not drawn)
17% (inactive) and 78% (active): [10]; [18]
46% (inactive) and 78% (active): [15]; [18]
inactive: [1]; at 1.2 µM 19% | [1]; at 3.7 µM 29% | [1]; at 11.0 µM 28% | [2]; at 1.2 µM 2% | [2]; at 3.7 µM 9% | [2]; at 11.0 µM 15% | [2]; at 33.0 µM 17% | [2]; at 100.0 µM 43% | [3]; at 1.2 µM 27% | [3]; at 3.7 µM 37% | [3]; at 11.0 µM 44% | [3]; at 33.0 µM 29% | [3]; at 100.0 µM 41% | [4]; at 1.2 µM -29% | [4]; at 3.7 µM -23% | [4]; at 11.0 µM -27% | [4]; at 33.0 µM 17% | [4]; at 100.0 µM 34% | [5]; at 1.2 µM 26% | [5]; at 3.7 µM 29% | [5]; [17] 12% and 1% | [5]; at 11.0 µM 26% | [5]; at 33.0 µM 69% | [6]; at 1.2 µM -9% | [6]; at 3.7 µM -6% | [6]; [17] 4% and -6% | [6]; at 11.0 µM 17% | [7]; at 1.2 µM -2% | [7]; at 3.7 µM 18% | [7]; at 11.0 µM 2% | [7]; at 33.0 µM 44% | [7]; at 100.0 µM 69% | [8]; [17] 20% and 3% | [8]; at 50.0 µM 67.4% and 35.9% | [9]; at 1.2 µM 3% | [9]; at 3.7 µM 6% | [9]; at 11.0 µM -14% | [9]; at 33.0 µM 1% | [9]; at 100.0 µM 28% | [10]; [17] 0% and 14% | [10]; at 50.0 µM 30.1% and 16.3% | [11]; at 1.2 µM -6% | [11]; at 3.7 µM -8% | [11]; [17] 12% and -11% | [11]; at 11.0 µM -18% | [11]; at 33.0 µM 3% | [11]; at 50.0 µM 63.9% and 36.5% | [11]; at 100.0 µM 43% | [12]; at 1.2 µM -9% | [12]; at 3.7 µM -9% | [12]; at 11.0 µM 11% | [12]; at 33.0 µM 21% | [12]; at 100.0 µM 28% | [13]; at 1.2 µM 14% | [13]; at 3.7 µM 14% | [13]; at 11.0 µM 19% | [13]; at 33.0 µM 41% | [13]; at 100.0 µM 55% | [14]; at 1.2 µM 24% | [14]; at 3.7 µM 35% | [14]; at 11.0 µM 36% | [14]; at 33.0 µM 64% | [15]; [17] 5% and -8% | [15]; at 50.0 µM 35% and 20.6% | [16]; at 1.2 µM -2% | [16]; at 3.7 µM -23% | [16]; at 11.0 µM -26% | [16]; at 33.0 µM 33% | [16]; at 100.0 µM 65%
62% (inactive) and 82% (active): [8]; [18]
67% (inactive) and 82% (active): [5]; [18]
active: [1]; at 33.0 µM 73% | [1]; at 100.0 µM 88% | [5]; at 50.0 µM 77.5% and 72.5% | [5]; at 100.0 µM 89% | [6]; at 33.0 µM 89% | [6]; [18] 92% and 98% | [6]; at 50.0 µM 92% and 89.9% | [6]; at 100.0 µM 92% | [11]; [18] 71% and 96% | [14]; at 100.0 µM 75%

Oc1cccc2cc(Cl)cnc12
active: [1]; at 33.0 µM 96% | [1]; at 100.0 µM 97% | [2]; at 33.0 µM 96% | [2]; at 100.0 µM 98% | [3]; at 11.0 µM 94% | [3]; at 33.0 µM 98% | [3]; at 100.0 µM 97% | [4]; at 33.0 µM 97% | [4]; at 100.0 µM 98% | [5]; at 33.0 µM 96% | [5]; at 50.0 µM 90.7% | [5]; at 100.0 µM 97% | [6]; at 33.0 µM 97% | [6]; at 50.0 µM 92.8% | [6]; at 100.0 µM 98% | [7]; at 33.0 µM 97% | [7]; at 100.0 µM 98% | [8]; [18] 99% | [8]; at 50.0 µM 91.7% | [9]; at 33.0 µM 95% | [9]; at 100.0 µM 94% | [10]; [18] 98% | [10]; at 50.0 µM 88.7% | [11]; at 33.0 µM 96% | [11]; [18] 99% | [11]; at 50.0 µM 91.8% | [11]; at 100.0 µM 97%
inactive: [1]; at 1.2 µM -5% | [1]; at 3.7 µM 5% | [1]; at 11.0 µM 49% | [2]; at 1.2 µM -28% | [2]; at 3.7 µM -39% | [2]; at 11.0 µM 20% | [3]; at 1.2 µM -11% | [3]; at 3.7 µM -2% | [4]; at 1.2 µM -18% | [4]; at 3.7 µM -22% | [4]; at 11.0 µM 3% | [5]; at 1.2 µM -29% | [5]; at 3.7 µM -13% | [5]; [17] 37% | [5]; at 11.0 µM 37% | [5]; [18] 65% | [6]; at 1.2 µM -56% | [6]; at 3.7 µM -56% | [6]; [17] 38% | [6]; at 11.0 µM 6% | [6]; [18] 69% | [7]; at 1.2 µM -27% | [7]; at 3.7 µM -13% | [7]; at 11.0 µM 28% | [8]; [17] -13% | [9]; at 1.2 µM 5% | [9]; at 3.7 µM 8% | [9]; at 11.0 µM 45% | [10]; [17] 49% | [11]; at 1.2 µM -21% | [11]; at 3.7 µM -8% | [11]; [17] 55% | [11]; at 11.0 µM 20%
